Several values for one entry are separate records, joined by “and”; a condition that tells them apart may be missing. Equal values may be shown once. Inconclusive results are not listed. Where a call stands in place of a potency, no number is given. More than one record can exist for a structure, and the calls need not agree. Activity calls are given as the source filed them. Calls come from the whole dose curve; as a rule, active = well fitted cell-killing curve with a large enough effect in the repeat runs; inconclusive = weak or mixed curves; inactive = no such curve, though single readings can be large or run the other way.
test: qHTS assay to identify small molecule agonists of the peroxisome proliferator-activated receptor delta (PPARd) signaling pathway - cell viability counter screen (AID 743211); details: PPARd-bla HEK293H viability, CellTiter-Glo luminescence, 17 h; series mostly up to 62.6 µM; activity change, negative = cytotoxicity: at the top concentration; note: nearly all actives have a fitted effect of over 55% in size
From the text: U.S. Tox21 Program National Center for Advancing Translational Sciences [NCATS] NIH Chemical Genomics Center [NCGC] U.S. Environmental Protection Agency [EPA] National Institutes of Environmental Health Sciences [NIEHS] National Toxicology Program [NTP] U.S. Food and Drug Administration [FDA] Tox21 Assay Overview: The peroxisome proliferator-activated receptors (PPARs) are lipid-activated transcription factors of the nuclear receptor superfamily with three distinct subtypes namely PPAR alpha, PPAR delta (PPARd) and PPAR gamma. All these subtypes heterodimerizes with Retinoid X receptor (RXR) and have different physiological functions. […] To identify the compounds that activate PPAR-delta signaling, GeneBLAzer PPAR delta UAS-bla HEK293H cell line (Invitrogen, Carlsbad, CA, USA) containing a beta-lactamase reporter gene under the control of an Upstream Activator Sequence (UAS) was used to screen the Tox21 compound library. The cytotoxicity of the Tox21 compound library against the PPARd-bla cell line was tested in parallel by measuring the cell viability using CellTiter-Glo assay (Promega, Madison, WI) in the same wells.
Tox21 Assay Protocol Summary: PPARd-bla cells were dispensed at 3000 cells/6uL/well in 1536-well black wall/clear bottom plates using a Multidrop Combi (Thermo Fisher Scientific, Waltham, MA) dispenser. After the assay plates were incubated at 37 C and 5% CO2 for 5 h, 23 nL of compounds dissolved in DMSO, positive controls or DMSO only was transferred to the assay plate by a Pintool station (Kalypsys, San Diego, CA). The assay plates were incubated at 37C for 17 h. After 1 uL of LiveBLAzerTM B/G FRET substrate was added using a Bioraptr Flying Reagent Dispenser (FRD) workstation (Beckman Coulter, Indianapolis, IN, USA), the plates were incubated at room temperature for 2 h, and fluorescence intensity was measured by an Envision plate reader (PerkinElmer, Shelton, CT). For cell viability readout that measures cytotoxicity, 3 ul/well of CellTiter-Glo reagent was added into the assay plates using a Bioraptr FRD. After 30 min incubation at room temperature, the luminescence intensity in the plates was measured using a ViewLux plate reader (PerkinElmer).
Potency is the fitted concentration of half-maximal effect.

Compound	Potency	activity change, negative = cytotoxicity
NCCS(=O)(=O)O	inactive	
Cc1ccc2c(c1)C(=O)OC2=O	inactive	
Nc1ccc2c(c1)C(=O)c1ccccc1C2=O	inactive	
CCCOCCO	inactive	
CCC(Cc1c(I)cc(I)c(N)c1I)C(=O)O (stereo not given)	inactive	
CC/C(=C(/CC)c1ccc(O)cc1)c1ccc(O)cc1	61.6 µM (active)	
CN(C)C	inactive	
CN(C)CCCN1c2ccccc2Sc2ccc(Cl)cc21	11 µM (active) and 23.7 µM (active)	
O=C(O)c1cc(=O)[nH]c(=O)[nH]1		-1.98% (inactive)
CCCCCCCCCCCCCO	inactive	
C=CC(C)(O)CCC=C(C)C (stereo not given)	inactive	
CCOC(=O)C(C)Oc1ccc(Oc2cnc3cc(Cl)ccc3n2)cc1 (stereo not given)	inactive	
COc1ccc2nc(N)sc2c1	inactive	
Cc1ccc(C(C)(C)C)cc1	inactive	
C[C@]12CC[C@@H]3c4ccc(O)cc4CC[C@H]3[C@@H]1CC[C@@H]2O	inactive	
CC(=O)Oc1c(C)c(C)c2c(c1C)CC[C@@](C)(CCC[C@H](C)CCC[C@H](C)CCCC(C)C)O2		4.55% (inactive)
Cc1ccc(/C(=C\CN2CCCC2)c2ccccn2)cc1		-15.4% (inactive)
Brc1nc2ccccc2s1	inactive	
CC(C)[C@@H]1CC[C@@H](C)CC1=O	inactive	
CCCCCCC(C)O (stereo not given)	inactive	

Compound	Potency	activity change, negative = cytotoxicity
O=C1OC2(c3ccccc31)c1cc(I)c(O)c(I)c1Oc1c2cc(I)c(O)c1I	inactive	
c1ccc2ncccc2c1	inactive	
CC(=O)O[C@]1(C(C)=O)CC[C@H]2[C@@H]3C=C(C)C4=CC(=O)CC[C@]4(C)[C@H]3CC[C@@]21C	inactive	
C=C[C@H]1CN2CC[C@H]1C[C@H]2[C@H](O)c1ccnc2ccc(OC)cc12		-18.2% (inactive)
C/C=C/C(=O)N(CC)c1ccccc1C	inactive	
CC(=O)Oc1ccc(C(c2ccc(OC(C)=O)cc2)c2ccccn2)cc1		-5.69% (inactive)
FC(F)(F)C(Cl)Br (stereo not given)	inactive	
CCCCCC1C(=O)CCC1CC(=O)OC (stereo not given)	inactive	
C=C[Si](OCCOC)(OCCOC)OCCOC	inactive	
CC(C)[N+](C)(CCOC(=O)C1c2ccccc2Oc2ccccc21)C(C)C	inactive	
O=Cc1ccccc1C=O		5.39% (inactive)
CCO[Si](CCCNC(N)=O)(OCC)OCC	inactive	
CCC/C=C/C=O	inactive	
CCCCCCCCCCC(CO)CCCCCCCC (stereo not given)		-0.592% (inactive)
CC(=O)O[C@]1(C(C)=O)CC[C@H]2[C@@H]3C=C(Cl)C4=CC(=O)CC[C@]4(C)[C@H]3CC[C@@]21C	48.9 µM (active) and inactive	
COc1cc([C@H]2Oc3cc([C@H]4Oc5cc(O)cc(O)c5C(=O)[C@@H]4O)ccc3O[C@@H]2CO)ccc1O	inactive	
CC1(C)C(C=C(Cl)Cl)C1C(=O)OCc1cccc(Oc2ccccc2)c1 (stereo not given)	inactive	
Cc1ccc(C)c(O)c1	inactive	
CNC[C@H](O)c1ccc(O)c(O)c1	inactive	
C=C1C[C@H]2[C@@H]3C=C(C)C4=CC(=O)CC[C@]4(C)[C@H]3CC[C@]2(C)[C@@]1(OC(C)=O)C(C)=O	inactive	

Source: PubChem BioAssay (Tox21)
